Bioassay records from PubChem BioAssay.
Cav32 inh: human Cav3.2 channel inhibition, primary screen | O95180 | Cav3.2-expressing cells, Fluo-4 calcium fluorescence FDSS; active compounds read low | B-score at 10 µM | hit rate 4% among 100,000;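 active = single-dose well whose peak fluorescence ratio is a statistical outlier from its plate by either plate-standardised score or position-corrected B-score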
CYP2C19 inh: inhibitors of human CYP2C19; CYP2C19 Supersomes, luciferin-H EGE luminescence, 30 min; hit rate 21% among 96,000; P33261; inhibition, % at 5 µM; AID 778;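 active = CYP2C19 inhibition above a set limit at 5 µM in the primary screen, cut at about 50% in these data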;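 note: plate controls were negative control wells for no effect and 2.5 mM tranylcypromine positive control for full effect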
Target sequence (P33261 whole entry, looked up): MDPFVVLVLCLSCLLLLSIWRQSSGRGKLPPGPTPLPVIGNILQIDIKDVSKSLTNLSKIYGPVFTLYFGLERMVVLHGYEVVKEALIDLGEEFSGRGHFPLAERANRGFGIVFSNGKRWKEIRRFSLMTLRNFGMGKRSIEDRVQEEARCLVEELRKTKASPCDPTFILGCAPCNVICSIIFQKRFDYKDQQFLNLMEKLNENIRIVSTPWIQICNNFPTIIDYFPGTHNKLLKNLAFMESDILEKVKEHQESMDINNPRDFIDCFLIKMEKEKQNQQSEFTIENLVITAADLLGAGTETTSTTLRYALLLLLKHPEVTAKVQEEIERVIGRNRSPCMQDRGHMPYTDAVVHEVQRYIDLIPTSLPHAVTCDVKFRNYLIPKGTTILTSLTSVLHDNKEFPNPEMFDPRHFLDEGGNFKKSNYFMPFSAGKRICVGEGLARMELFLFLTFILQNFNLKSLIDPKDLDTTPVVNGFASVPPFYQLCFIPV
CYP2C9 act: CYP2C9 (human) activation; recombinant CYP2C9, luciferin-H conversion, luminescence; active compounds read high; factor 1 = untreated enzyme, 0 = blocked; activation factor at 5 µM; hit rate 1.4% among 96,000; AID 1024;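 active = activation factor of 2 or more for CYP2C9 at a 5 µM dose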;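 note: 0 = sulfaphenazole-blocked wells and 1 = vehicle-only wells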
CYP2C19 act: activators of human cytochrome P450 2C19; recombinant CYP2C19, luciferin-H EGE luminescence; active compounds read high; 0 = fully inhibited enzyme, 1 = untreated enzyme; activation factor at 5 µM; 96,000 tested, under 10 active; AID 1025;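 active = activation factor of at least 2 at 5 µM in the primary screen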;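 note: 0 = wells with 2.5 mM tranylcypromine and 1 = vehicle-only wells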
CYP2C9 inhib: inhibitors of human CYP2C9; CYP2C9 Supersomes, luciferin-H conversion, luminescence; inhibition, % at 5 µM; hit rate 20% among 96,000;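 active = blocking of liver enzyme CYP2C9 beyond about 50% at 5 µM, limit read from the data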
Numbers without * were called inactive; / = no result shown. Hits are enriched below; roughly 27% of the tested compounds scored in any of these assays.

SMILES	Cav32 inh	CYP2C19 inh	CYP2C9 act	CYP2C19 act	CYP2C9 inhib
CC(C)c1ccc(OCC(=O)Nc2cccc3c2CCCC3)cc1	0.93	8	1	0.9	-3
CCS(=O)(=O)Nc1ccc(C2=NN(C(=O)c3ccco3)C(c3ccc(C)cc3)C2)cc1 (stereo not given)	0.0071	32	0.6	0.7	42
CC(C)(C)C(=O)Nc1ccc(N2CCCC2)cc1	0.21	0	0.9	1	8
CC(C)Cn1c(-c2ccco2)n[nH]c1=S	0.14	16	1	0.8	-4
Cc1ccc(NC(=O)CC2COc3ccccc3O2)cc1 (stereo not given)	-3.4	69*	0.7	0.3	29
Cc1cc(C)cc(-n2ccnc2SCC(=O)Nc2ccc3c(c2)OCCO3)c1	-3.9	23	0.6	0.8	42
O=C(CS(=O)c1cccc(Cl)c1)Nc1ccccc1Cl (stereo not given)	0.015	60*	2.6*	0.4	-162
O=C(CC12CC3CC(CC(C3)C1)C2)Nc1cccc2ncccc12	0.22	51*	0.7	0.5	27
Cn1c2ccc(CC(=O)O)cc2c2cc(CC(=O)O)ccc21	0.35	-10	1.1	1.1	-6
Cc1cccc(NS(=O)(=O)c2ccc(C)c(C(=O)OCC(=O)Nc3cc(C)on3)c2)c1	-4.1	89*	0.1	0.1	94*
Cc1ccccc1CS(=O)(=O)CCC(=O)NCCCN1CCN(c2ccccc2F)CC1	0.29	2	1	1	-4
Cc1nn2cc(-c3ccc(-c4ccccc4)cc3)nc2s1	1.5	4	1	1	5
CCOc1ccc(OCC(=O)N2CCOCC2)cc1	0.12	30	1.1	0.7	-11
CCN(Cc1ccccc1)S(=O)(=O)c1ccc(C(=O)Nc2nnc(-c3ccccc3OC)o2)cc1	/	0	0.3	1	70*
Cc1c(C(=O)Nc2ccccc2-c2ccccc2)cccc1[N+](=O)[O-]	-0.95	80*	0.8	0.2	23
Cc1cc(C)n(-c2ccc(C(=O)Nc3ccccc3N3CCOCC3)cc2)n1	0.12	12	0.8	0.9	19
Cc1ccccc1NC(=O)c1cccc(S(=O)(=O)Oc2ccc([N+](=O)[O-])cc2)c1	-2	80*	0.6	0.2	39
N#CC1=C(N)Oc2n[nH]c(-c3ccccc3)c2C1c1ccncc1 (stereo not given)	0.078	85*	0.1	0.2	89*
O=C(Cc1csc(N2CCOCC2)n1)N/N=C/c1ccc(F)cc1	-0.062	6	0.8	0.9	22
Cc1cc(F)ccc1NCc1ccncc1	-0.037	82*	0.4	0.2	62*
CCC(Oc1ccccc1)C(=O)Nc1nc2ccccc2[nH]1 (stereo not given)	-4.4	32	0.5	0.7	52*
O=C1NCCN1CCNS(=O)(=O)c1ccc2ccccc2c1	-0.46	16	0.8	0.8	23
COc1nc(-c2ccccc2)c2c(c1C#N)CC(C)(C)OC2	1.3	78*	0.5	0.2	47
CCCc1nnc(NC(=O)Cn2cnc3ccccc3c2=O)s1	0.47	-1	0.9	1	6
COc1ccc(Oc2nc(C)nc3c2oc2ccccc23)cc1	-2.2	9	1	0.9	3
SMILES	Cav32 inh	CYP2C19 inh	CYP2C9 act	CYP2C19 act	CYP2C9 inhib
CN(C)S(=O)(=O)c1ccc(C(=O)Nc2ccnn2C2CCCCC2)cc1	0.84	-4	0.4	1	63*
CCCCNC1C(CC)C(CCC)C(C#N)(C#N)C1(C#N)C#N (stereo not given)	0.042	9	1	0.9	-3
CCc1ccc2nc(N3C(=O)C(O)=C(C(=O)c4ccco4)C3c3cccs3)sc2c1 (stereo not given)	-4.3*	/	/	/	/
O=C(CSc1nnnn1C1CCCCC1)Nc1ccc2c(c1)OCO2	-0.22	25	0.5	0.8	53*
CN1CCN(c2nc3c(c(=O)n(C)c(=O)n3C)n2CC(=O)C23CC4CC(CC(C4)C2)C3)CC1	0.029	-11	1.2	1.1	-21
O=C(CSc1ccccc1)Nc1cccc(NC(=O)c2ccco2)c1	-1.3	36	0.6	0.6	44
CC(=O)OC1COC(OC2C(O)C(C)OC(OC3C(OC4CCC5(C)C(CCC6(C)C5CC=C5C7CC(C)(C)CCC7(C(=O)O)CCC56C)C4(C)CO)OCC(O)C3O)C2O)C(O)C1OC(C)=O (stereo not given)	-5*	/	/	/	/
CCOC(=O)c1c(-c2ccc(C)o2)csc1NC(=O)CN(C)CC(=O)Nc1ccc(C)cc1	-0.44	69*	0	0.3	96*
O=C(O)C1C2C=CC(O2)C1C(=O)NCCC1=CCCCC1 (stereo not given)	0.29	/	/	/	/
O=Cc1cn(-c2ccccc2)nc1-c1cc2cc(O)ccc2oc1=O	1.5	6	0.2	0.9	81*
Cc1ccc(C(=O)N2CCN(c3ccc(C(F)(F)F)cn3)CC2)c(C)c1	-2.5	64*	0.8	0.4	19
CCCCC(=O)NC(c1ccco1)c1c(O)ccc2ccccc12 (stereo not given)	-5.5*	49	0.3	0.5	70*
O=C(CC1Sc2ccccc2NC1=O)OC(C(=O)NCCc1ccccc1)c1cccnc1 (stereo not given)	/	55*	0.7	0.4	30
Nc1ncn(C(=O)c2ccco2)n1	0.5	-7	1	1.1	-4
CCC1(CC)C(=O)C2=C3C1[C@H](C(=O)OC)C=C(C(=O)OC)C[C@H]3n1c(=O)n(-c3ccccc3)c(=O)n1[C@H]2C (stereo not given in full)	-0.012	/	/	/	/
CC(c1nnc(SCC(=O)Nc2ccc3[nH]c(=O)[nH]c3c2)n1Cc1ccccc1)N(C)C (stereo not given)	0.99	-9	1.1	1.1	-8
COc1ccc(CN(C(C)=O)c2cccc(C)c2C)cc1	-3	99*	0.3	0	68*
O=C(NC1CC2CCC1C2)C1COc2ccccc2O1 (stereo not given)	-0.22	52*	1	0.5	1
O=C1c2oc3ccccc3c(=O)c2C(c2cccs2)N1CCCN1CCOCC1 (stereo not given)	1	2	0.8	1	23
COc1ccc(OC)c(NC(=O)c2ccc(NS(C)(=O)=O)cc2)c1	0.93	18	1.4	0.8	-42
Cc1cc(C)nc(N2CCCC(C(=O)NC(C)CCc3ccco3)C2)n1 (stereo not given)	-1.7	74*	0.4	0.3	59*
O=C(CC(SCCO)c1ccc2c(c1)OCO2)c1cccs1 (stereo not given)	-0.53	100*	0.1	0	95*
S=C(Nc1ccc2snnc2c1)N1CCN(c2ccccn2)CC1	0.68	26	0.8	0.7	18
CCc1ccc(NSc2ccccc2[N+](=O)[O-])cc1	-0.89	65*	0.7	0.3	35
CCN(CC)CCNC(=O)C1c2cc(OC)c(OC)cc2C(=O)N2CCc3ccccc3C12 (stereo not given)	0.54	2	0.2	1	76*
SMILES	Cav32 inh	CYP2C19 inh	CYP2C9 act	CYP2C19 act	CYP2C9 inhib
CCC1C(C#N)=C(N)OC2=C1C(=O)CC(C)(C)C2 (stereo not given)	-0.12	/	/	/	/
CCCCc1cn([C@@H](CCCCNC(=O)OC(C)(C)C)C(=O)N2CCN(C(=O)OC(C)(C)C)CC2)nn1	-1.4	/	/	/	/
Cc1ncc(CSc2nc3ccccc3[nH]2)c(N)n1	0.071	-6	1.1	1.1	-10
CCOC(=O)N1CCC2(CC1)C(C#N)=C(N)Oc1c2c(C)nn1-c1cccc(Cl)c1	-0.24	30	0.3	0.7	72*
Cc1ccc(CCNC(=O)C2CCCN(C(=O)c3cc4sccc4n3C)C2)cc1 (stereo not given)	-4.8*	28	0.6	0.7	42
COc1ccc2c(c1)c(=O)oc1cc(OCC(=O)NC3CCCCC3)ccc12	0.17	89*	0.7	0.1	32
Nc1c(Cl)cc(-c2csc(N3CCCC3c3nc4cc(Cl)c(N5CCCCC5)cc4n3CCCO)n2)cc1Cl (stereo not given)	2	/	/	/	/
CCOc1ccc(Cn2nnc(C(=O)NCc3ccc(OC)cc3)c2N)cc1	-5.2*	-3	1.1	1	-10
CN(Cc1ccccc1)C(=O)Cn1c(=O)oc2cc(S(=O)(=O)NCc3ccccc3)ccc21	-0.078	7	1	0.9	4
